# From the supplement of paper PMC8728848
# This is one part of a sample in which the strongest signals are shown more often than they occur.
# B1: SP8524D-bot-399-27-399 (Bacteroides ovatus) (protein)
# chain: DAKYDTLDTHAYIEEALSSTSQKVTVQATGESFTTLNVHLSNLSSTDNHYKLVTDQSVLDTYNHINGTGYIMLPKDYYTLPETITVKAGQYAADALSIALKAFSQEMMKSGESYALPVKLVLQDGSISPMENTGTFVILAESIIEFSAPMFVGAPSLKANKFTESPETYSQYTIEVRFQVANTADRDRAVFKNGGDDANFILLRFEDPQSDNENYKAHSLVQIVGRNRLYLNPSNSFKPNEWQHLALVCDGSNYRLYINGVDSGVLSIPTGATTFSDVNWFCLGDDSYSRWGNCKILMSEARIWSVVRSASQIQNNMTQVSPKSVGLEAYWRFNEGQGNVFEDATGKGHTLTTSATPTWIDGILSTDKSTEWK
# What was measured:
# Assay in all cases: glycan array binding signal (z-score within array); higher = stronger binding
# Details in all cases: glycan notation: IUPAC condensed, linker removed
# [1] = target: GlcNAc(b1-3)Gal(b1-4)GlcNAc(b1-3)Gal(b1-4)GlcNAc(b1-2)[GlcNAc(b1-3)Gal(b1-4)GlcNAc(b1-3)Gal(b1-4)GlcNAc(b1-6)]Man(a1-6)[GlcNAc(b1-3)Gal(b1-4)GlcNAc(b1-3)Gal(b1-4)GlcNAc(b1-2)Man(a1-3)]Man(b1-4)GlcNAc(b1-4)[Fuc(a1-6)]GlcNAc
# How it was run: (§1)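 The Consortium for Functional Glycomics database supplied 3228 glycan arrays, of which those lacking an available protein sequence were dropped. The binding signal, a within-array Z-score, was averaged across arrays of the same protein sequence and across linkers. Negative scores can be read as non-binding.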
# [2] = target: GlcNAc(b1-4)GlcNAc(b1-4)GlcNAc
# How it was run: as §1
# [3] = target: Kdn(a2-3)Gal(b1-4)[Fuc(a1-3)]GlcNAc
# How it was run: as §1
# [4] = target: Man(a1-2)Man(a1-6)[Man(a1-3)]Man(a1-6)[Man(a1-2)Man(a1-2)Man(a1-3)]Man
# How it was run: as §1
# [5] = target: Man(a1-3)[Man(a1-6)]Man(a1-6)[Man(a1-3)]Man
# How it was run: as §1
# [6] = target: Neu5Ac(a2-3)Gal(b1-3)GlcNAc(b1-3)GalNAc
# How it was run: as §1
# [7] = target: Neu5Ac(a2-3)Gal(b1-3)[Fuc(a1-4)]GlcNAc(b1-3)Gal(b1-3)[Fuc(a1-4)]GlcNAc
# How it was run: as §1
# [8] = target: Neu5Ac(a2-3)Gal(b1-4)GlcNAc(b1-2)[Neu5Ac(a2-3)Gal(b1-4)GlcNAc(b1-4)]Man(a1-3)[GlcNAc(b1-4)][Neu5Ac(a2-3)Gal(b1-4)GlcNAc(b1-2)[Neu5Ac(a2-3)Gal(b1-4)GlcNAc(b1-6)]Man(a1-6)]Man(b1-4)GlcNAc(b1-4)GlcNAc
# How it was run: as §1
# [9] = target: Neu5Ac(a2-3)Gal(b1-4)[Fuc(a1-3)]GlcNAc(b1-3)GalNAc
# How it was run: as §1
# [10] = target: Neu5Ac(a2-3)GalNAc
# How it was run: as §1
# [11] = target: Neu5Ac(a2-3)[GalNAc(b1-4)]Gal(b1-4)Glc
# How it was run: as §1
# [12] = target: Neu5Ac(a2-6)Gal(b1-4)GlcNAc(b1-2)Man(a1-3)[GlcNAc(b1-4)][Neu5Ac(a2-6)Gal(b1-4)GlcNAc(b1-2)Man(a1-6)]Man(b1-4)GlcNAc(b1-4)GlcNAc
# How it was run: as §1
# [13] = target: Neu5Ac(a2-6)Gal(b1-4)GlcNAc(b1-2)[Neu5Ac(a2-6)Gal(b1-4)GlcNAc(b1-4)]Man(a1-3)[GlcNAc(b1-4)][Neu5Ac(a2-6)Gal(b1-4)GlcNAc(b1-4)Man(a1-6)]Man(b1-4)GlcNAc(b1-4)GlcNAc
# How it was run: as §1
# [14] = target: Neu5Ac(a2-6)Gal(b1-4)GlcNAc(b1-3)Gal(b1-4)GlcNAc(b1-2)Man(a1-3)[Neu5Ac(a2-6)Gal(b1-4)GlcNAc(b1-3)Gal(b1-4)GlcNAc(b1-2)Man(a1-6)]GalNAc
# How it was run: as §1
# [15] = target: Neu5Ac(a2-6)Gal(b1-4)GlcNAc(b1-3)Gal(b1-4)GlcNAc(b1-3)Gal(b1-4)GlcNAc
# How it was run: as §1
# [16] = target: Neu5Ac(a2-6)Gal(b1-4)GlcNAc(b1-3)GalNAc
# How it was run: as §1
# [17] = target: Neu5Ac(b2-6)Gal(b1-4)GlcNAc
# How it was run: as §1
binder,measurement,setting,value
B1,glycan array binding signal (z-score),[1],1.11
same,glycan array binding signal (z-score),[2],-0.187
same,glycan array binding signal (z-score),[3],0.119
same,glycan array binding signal (z-score),[4],-0.455
same,glycan array binding signal (z-score),[5],0.159
same,glycan array binding signal (z-score),[6],-0.628
same,glycan array binding signal (z-score),[7],0.014
same,glycan array binding signal (z-score),[8],-0.648
same,glycan array binding signal (z-score),[9],0.96
same,glycan array binding signal (z-score),[10],-0.038
same,glycan array binding signal (z-score),[11],0
same,glycan array binding signal (z-score),[12],0.589
same,glycan array binding signal (z-score),[13],0.44
same,glycan array binding signal (z-score),[14],0.437
same,glycan array binding signal (z-score),[15],-0.075
same,glycan array binding signal (z-score),[16],-0.138
same,glycan array binding signal (z-score),[17],-0.048
